Measurements: PubChem BioAssay (NCI)
Several values for one entry are separate records, joined by “and”; a condition that tells them apart may be missing. Equal values may be shown once. About 83,000 compounds went through this panel and 20% of them were active in at least one assay; those are over-represented in the sample as a whole.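 Single-concentration screen, 48 h exposure, 96-well plates. Endpoint: percent growth. Below 10 = active.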 Activity calls are given as the source filed them.

Each molecule was assayed on CAKI-1 renal (assay: NCI-60 one-dose screen, 48 h (100 = growth as untreated, 0 = no growth, -100 = all killed)). Settings: 10 µM unless noted.

Row | SMILES | growth
1 | CC1(c2ccc3ccccc3c2)CCC(=O)O1 (stereo not drawn) | 100% (inactive)
2 | CC1=C(/C=C/C(C)=C/C=C/C(C)=C/C=N/NC(=S)NC(=S)N/N=C/C=C(C)/C=C/C=C(C)/C=C/C2=C(C)CCCC2(C)C)C(C)(C)CCC1 | -37.9% (active) and -20.1% (active)
3 | CCCCOc1cc(C(=O)NCCN(CC)CC)c2ccccc2n1 | 73.6% (inactive) and 92.8% (inactive)
4 | COc1cc2c(c(OC)c1OC)-c1ccc(OC)c(=O)cc1[C@@H](NC(C)=O)CC2 | 36.5% (inactive) and 21% (inactive) and 20.3% (inactive)
5 | CN1CCN(c2ccc3nc(-c4c(N)c5c(F)cccc5[nH]c4=O)[nH]c3c2)CC1 | 14% (inactive) and 20.4% (inactive)

What follows are molecules tested on A498 renal in the same assay as above. Settings: 10 µM unless noted.

Row | SMILES | growth
6 | O=[N+]([O-])c1ccccc1/C=N\Nc1ccccc1 | 79.7% (inactive) and 70.1% (inactive)
7 | CCN(CC)CCNc1cc(-c2cccc(OC(F)(F)F)c2)nc2ccc(N3CCCC3)cc12 | 71.2% (inactive) and 4.86% (active) and 50.8% (inactive)
8 | CC(=O)Nc1cc(S(=O)(=O)O)cc2cc(S(=O)(=O)O)c(N=Nc3ccccc3)c(O)c12 | 102% (inactive) and 92.4% (inactive)
9 | CC(C)CNC(=O)c1ccccc1C(=O)NC1(C(=O)NCC(C)C)CCCC1 | 84.2% (inactive) and 123% (inactive)
10 | COc1cc2nc(N3CCN(C(=O)C4COc5ccccc5O4)CC3)nc(N)c2cc1OC (stereo not drawn) | 105% (inactive) and 94.2% (inactive) and 101% (inactive)
11 | O=C(Cc1cccc2ccccc12)N/N=C/c1ccc2c(c1)CCC2 | 72.7% (inactive)
12 | CC1=C(/C=C/C(C)=C/C=C/C(C)=C/C(=O)O)C(C)(C)CCC1 | 20.2% (inactive) and 109% (inactive) and 86.7% (inactive)
13 | O=C(Nc1ccc(Br)cc1)c1cc(Br)ccc1O | -12.7% (active) and -34.6% (active)
14 | Cc1cc(-c2ccc(NS(=O)(=O)c3ccccc3)c(C)c2)ccc1NS(=O)(=O)c1ccccc1 | 90.8% (inactive) and 89.8% (inactive)
15 | O=C(CCl)c1ccc2c(c1)Nc1ccccc1S2 | 84.1% (inactive) and 77.2% (inactive)
16 | CC1CCCc2sc3nc(NNC(=O)c4cnccn4)n(-c4ccccc4)c(=O)c3c21 (stereo not drawn) | 27.8% (inactive)
17 | Cc1cc(O)c(C(C)C)cc1N | 92.3% (inactive) and 89.7% (inactive)
18 | COc1ccc2cc3[n+](cc2c1OC)CCc1cc2c(cc1-3)OCO2 | 86.8% (inactive) and 90.8% (inactive)
19 | COc1c(/C(C)=N/N=c2sc(C(C)=O)nn2-c2ccc(Cl)cc2)c(Oc2ccccc2)c(OC)c2occc12 | 100% (inactive) and 77.1% (inactive)
20 | OC(COc1cccc2ccccc12)CN1CCN(c2ccc(Cl)cc2)CC1 (stereo not drawn) | 92.3% (inactive) and 77% (inactive)
21 | CNc1ccc2nc3ccc(=[N+](C)C)cc-3sc2c1 | 57.8% (inactive) and 49.1% (inactive)
22 | CC1=NN(c2ccccc2)C(=O)C1C(=O)c1ccccc1 (stereo not drawn) | 92.4% (inactive)
23 | OCCN1CCN(CCO)CC1 | 110% (inactive) and 95.5% (inactive) and 101% (inactive)
24 | CC1=CCC2CC1C2(C)C (stereo not drawn) | 103% (inactive) and 81% (inactive)
25 | COc1cc(/C=N/Nc2nc3c([nH]2)c(=O)n(C)c(=O)n3C)ccc1O | 82.3% (inactive) and 77.6% (inactive)
26 | S=C(S)N1CCCC1 | 72.5% (inactive) and 102% (inactive)
27 | CC(=O)Oc1cc(C(=O)O)cc(OC(C)=O)c1OC(C)=O | 73.8% (inactive)
28 | CCN(CC)C(=O)c1cccnc1 | 114% (inactive)
29 | O=C(Nc1cccc(Cl)c1)c1cc2ccccc2cc1O | -33.6% (active)
30 | Cn1c(SSc2ccc(-c3cccnc3)n2C)ccc1-c1cccnc1 | 82.2% (inactive) and 95.7% (inactive)
31 | CN1CCN(CCC=C2c3ccccc3Sc3ccc(S(=O)(=O)N(C)C)cc32)CC1 | 73.5% (inactive) and 62.1% (inactive)
32 | Oc1c(Cl)cc(Cl)cc1Sc1cc(Cl)cc(Cl)c1O | 54.4% (inactive) and 42.3% (inactive) and 69.5% (inactive)
33 | Cn1c(=O)n(-c2ccc(C(C)(C)C#N)cc2)c2c3cc(-c4cnc5ccccc5c4)ccc3ncc21 | -46.3% (active) and -44.5% (active)
